# A number with no mark means an inactive call.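 The calls were made as follows: active = RAM network inhibition above 8.4% in each of two replicates, 3 SD over the compound average; inconclusive = above 8.4% inhibition in only one replicate; inactive = 8.4% inhibition or less in each replicate.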
# Experiment: RAM signaling pathway blockade in yeast – S. cerevisiae, Pdr1DBD-CYC8 efflux-inhibited sensitized strain, primary screen (AID 1298);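 also: 0% = DMSO untreated cells without growth and 100% = 10 µM 1-NA-PP1 full growth; higher means more yeast growth rescued from 5-FOA killing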
# Conditions: S. cerevisiae cbk1-as DSE1-URA3 strain, 5-FOA growth OD615, 2 d; at 50 µM; active compounds read high
row,SMILES,RAM network inhibition
1,Cn1cc(SCC(=O)N2CCN(c3ccccc3)CC2)c2ccccc21,7.36%
2,COc1ccc(C(=O)Nc2ccc(Cl)cc2C(=O)NCc2ccco2)cc1OC,7.76%
3,Cc1cccc(N=C(N2CCOCC2)P(=O)(N2CCOCC2)N2CCOCC2)c1,5.26%
4,COc1cccc(-n2c(Cc3cc(=O)[nH]c(=O)[nH]3)nnc2SCC(=O)Nc2ccccc2)c1,0.67%
5,Cc1ccc(C)c(SCC(=O)OCC(=O)Nc2ccc(S(=O)(=O)N3CCOCC3)cc2)c1,5.86%
6,CC(C)n1c(NCc2cc(Cl)ccc2O)nc2ccccc21,1.06%
7,c1ccc2c(c1)CCN(c1nc3ccccc3n3cnnc13)C2,-0.31%
8,CC1CCN(S(=O)(=O)c2ccc(NC(=O)c3cccs3)cc2)CC1,3.83%
9,CCCCOc1ccc(C2(C)CC(=O)NC2=O)cc1 (stereo not drawn),-1.18%
10,COc1ccc(C2C(C(=O)Nc3cccnc3)=C(C)Nc3nc(-c4ccco4)nn32)cc1 (stereo not drawn),2.07%
11,CN(CCNC(=O)C1CC(=O)N(C2CCCC2)C1)Cc1ccccc1 (stereo not drawn),0.52%
12,O=C(NCCCN1CCCC1=O)c1ccccc1NS(=O)(=O)c1ccc(F)cc1,5.37%
13,CCOC(=O)c1sc2nc3n(c(=O)c2c1C)CCCCC3,4.46%
14,CS(=O)(=O)N(CC(=O)NCc1ccco1)c1ccc(Cl)c(C(F)(F)F)c1,7.07%
15,CC(NS(=O)(=O)c1ccc(Br)cc1)C(c1cccs1)N1CCN(C)CC1 (stereo not drawn),0.88%
16,CCOC(=O)C1Cn2c(nc3c(c2=O)C(C)(CC)Cc2ccccc2-3)S1 (stereo not drawn),3.03%
17,COc1cccc(N2CCN(c3ncnc4c3cnn4-c3ccc(C)cc3C)CC2)c1,8.39%
18,COc1ccc(N2CSC3=C(C#N)C(c4ccc(OC)c(OC)c4)CC(=O)N3C2)c(OC)c1 (stereo not drawn),0.93%
19,COc1ccc(-n2cnnc2)cc1,-0.78%
20,COc1ccc(OCc2nnc3n2N=C(c2ccc(OC)cc2)CS3)cc1,7.82%
21,O=C(Nn1nnnc1Nc1ccccc1)C12CC3CC(CC(C3)C1)C2,4.63%
22,Cc1ccc(CCNC(=O)CS(=O)Cc2nc(-c3cccc(C)c3)oc2C)cc1 (stereo not drawn),6.2%
23,COCCCNC(=O)Cn1ncc2ccsc2c1=O,-0.97%

# — PubChem BioAssay
